# LDHA block = blocks human lactate dehydrogenase A; purified LDHA, NADH/diaphorase-resazurin fluorescence; hits give low values; activity change, % (values are at about 110 or 230 µM); actives 0.15% (n = 480,000); in the data active = activity change below about -30%; inconclusive = mostly about -25% to -30%;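 note: plate controls were DMSO wells for no effect and wells without enzyme for full effect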
#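 LDH5 2 nM; NADH 0.06 mM, pyruvate 0.2 mM; 200 mM Tris pH 7.4, EDTA, Tween-20; 5 min RT. Detection: diaphorase 0.133 mg/mL + resazurin 37 µM, fluorescence ex540/em590 at 0 and 20 min; normalized to enzyme-free and DMSO wells.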
# IL1B secr inh = blocks inflammasome-driven IL-1 beta release. activity change, % at 57.5 µM. AID 743279. actives 4.7% (n = 360,000). THP-1 LPS/ATP IL-1B secretion, AlphaLISA, 16 h; hits give low values; in the data active = activity change below about -50%; inconclusive = mostly about -30% to -49%
#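 Secreted IL-1B measured by AlphaLISA bead assay after 16 h compound exposure of THP-1 cells; compounds (final up to 57.5 uM) added 1 h before LPS (250 ng/mL) and ATP (1.25 mM) stimulation; lower signal means less secretion.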
# TDP1 cell noCPT = qHTS for Inhibitors of human tyrosyl-DNA phosphodiesterase 1 (TDP1): qHTS in cells in absence of CPT; AID 686978, 2013; DT40 Tdp1-/- hTDP1 cells, no CPT, ATP luminescence, 48 h; Potency, µM (doses to about 46.2 µM), inactives show at the highest dose activity change, negative = growth inhibition, hits mostly inhibitors; actives 15% (n = 420,000); note: potency is the fitted concentration of half-maximal effect; nearly all actives have a fitted effect of over 55% in size
#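 Luminescent ATP content (CellTiter-Glo) served as the growth readout. Knockout chicken DT40 cells expressing human TDP1 were exposed to compounds without camptothecin for a minimum 48 hr at 37 °C.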
# VP16 counter = inhibits Gal4-VP16 luciferase reporter, ROR gamma counter-screen | Drosophila S2 Gal4-VP16 UAS-luciferase, luminescence, 20 h | Potency, µM (doses to about 53.6 µM), without a hit: top-dose activity, negative = inhibition, most hits filed as inhibitors | actives 3.5% (n = 310,000) | AID 2546;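 note: Gal4-VP16 expression switched on by copper sulfate through the metallothionein promoter; potency is the fitted concentration of half-maximal effect; nearly all actives have a fitted effect of over 50% in size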
# RORgamma inh = ROR gamma (mouse) transcription inhibition | P51450 | Drosophila S2 Gal4-RORgamma UAS-luciferase reporter, 20 h | Potency, µM (series often up to 53.6 µM), for the others: top-dose activity change, negative = inhibition, hits mostly inhibitors | actives 5.4% (n = 310,000) | AID 2551; note: potency is the fitted concentration of half-maximal effect; nearly all actives have a fitted effect of over 60% in size
# Target sequence (P51450 whole entry, looked up, the tested form may be a part): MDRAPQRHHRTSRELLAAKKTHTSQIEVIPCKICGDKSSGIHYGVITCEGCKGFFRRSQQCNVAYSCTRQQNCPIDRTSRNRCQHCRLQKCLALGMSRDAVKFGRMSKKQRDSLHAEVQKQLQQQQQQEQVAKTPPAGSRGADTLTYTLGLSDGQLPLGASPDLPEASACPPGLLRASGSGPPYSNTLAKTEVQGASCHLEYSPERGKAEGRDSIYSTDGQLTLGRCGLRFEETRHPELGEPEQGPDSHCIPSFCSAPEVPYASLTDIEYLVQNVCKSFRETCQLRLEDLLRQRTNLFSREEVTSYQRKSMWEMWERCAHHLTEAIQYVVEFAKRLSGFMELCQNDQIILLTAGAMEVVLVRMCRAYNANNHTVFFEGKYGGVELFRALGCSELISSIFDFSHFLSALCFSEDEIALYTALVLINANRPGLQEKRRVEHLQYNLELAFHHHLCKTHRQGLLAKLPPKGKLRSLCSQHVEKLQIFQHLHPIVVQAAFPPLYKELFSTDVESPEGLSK
#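 In this cell-based reporter format, copper sulfate (700 uM final) drives Gal4–ROR gamma fusion expression from a metallothionein promoter in Drosophila Schneider cells; compounds preincubated 1 hr, reporter read after 20 hr at ambient temperature.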
# DT40 TDP1 CPT = growth inhibition of DT40 Tdp1-/-;hTDP1 cells with camptothecin (screen for TDP1 inhibitors). chicken DT40 Tdp1-/-;hTDP1 cells + 20 nM CPT, ATP luminescence, 48 h. Potency, µM (doses to about 46.2 µM), for the others: at the top dose activity change, negative = growth inhibition, hits mostly inhibitors. actives 12% (n = 420,000). AID 686979; note: potency is the fitted concentration of half-maximal effect; nearly all actives have a fitted effect of over 55% in size
#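 Cell growth measured by CellTiter-Glo luminescence after a minimum 48 h, 37 C compound exposure with 20 nM CPT in Tdp1-knockout DT40 cells stably expressing hTDP1, seeded 400/well; qHTS titration format.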
# * marks the source's active call; other numbers are inactive results; i = inactive; u = inconclusive; x = no result given; [ ] = remark or other dose. Only some compounds are listed: those with a hit (about 18% of all), similar ones and a draw of the others. Unless noted, calls come from the whole dose curve; as a rule, active = well fitted curve in the direction sought with a large enough effect; inconclusive = small, poorly fitted or top-dose-only effect, or another doubt; inactive = no such curve, though single readings can be large; an effect the other way counts as inactive or inconclusive. Unless noted, % is set by controls: 0 for no effect and ±100 for the full control effect.
SMILES,LDHA block,IL1B secr inh,TDP1 cell noCPT,VP16 counter,RORgamma inh,DT40 TDP1 CPT
CCOc1ccc(N2C(=O)N(CC(=O)NC(C)CC)c3ccccc3S2(=O)=O)cc1 (configuration not stated),-5.0,x,x,x,x,x
CN(C)Cc1ccc(CNC(=O)CCc2ncc(-c3ccc(F)cc3)o2)cc1,12.9,x,x,x,x,x
COc1ccc(C#Cc2ccc(C3=CC(=O)CC(C)(C)C3=O)cc2)cc1,-0.6,-8.7,16.4µM*,x,x,u
O=C(CSc1nnc(-c2ccc(S(=O)(=O)N3CCCCCC3)cc2)o1)c1ccc(F)cc1,-0.3,x,x,x,x,x
COc1ccc(CC(=O)N2N=C(c3cccc(Br)c3)CC2(O)C(F)(F)F)cc1 (configuration not stated),-22.9,x,x,x,x,x
CCOc1ccccc1/C=C1/Cc2c(O)cccc2C1=O,10.6,x,x,x,x,x
CC1=C(CC(=O)c2ccccc2)C(=O)c2ccccc2C1=O,24.5,42.5,11.6µM*,u,-43.7%,8.2µM*
CCOC(=O)c1sc(=S)n(Cc2ccccc2)c1C,-0.5,-5.2,-20.1%,-12.6%,-14.8%,-5.3%
Cc1cc(C)c(C)c(S(=O)(=O)Nc2ccccc2C(=O)NCCCn2ccnc2)c1C,-8.7,-12.3,5.8µM*,0.9%,-38.9%,4.61µM*
Cc1cccc(NC(=O)CSC2=Nc3ccccc3C3=NC(CC(=O)NCc4cccs4)C(=O)N23)c1 (configuration not stated),5.3,x,u,x,x,u
Nc1nc2ccccc2n1C(=O)c1ccc(F)cc1,-10.4,-9.0,18.4µM*,11.2µM*,2.24µM*,u
COC(=O)c1cccc(-n2c(CCC(=O)O)ccc2-c2cccs2)c1,-2.2,14.0,6.5%,-8.6%,3.6%,-17.3%
Nc1ccnc2ccccc12,-3.0,x,x,x,x,x
CCN1C(=O)C(CC(=O)Nc2ccc(OC)cc2)N(CCCN2CCN(c3ccc(OC)cc3)CC2)C1=S (configuration not stated),1.1,-29.9,16.4µM*,-1.6%,2.7%,20.6µM*
COC(=O)N/N=C/c1cn(Cc2ccc(F)cc2)c2ccccc12,-3.6,-23.6,u,2.6%,45.2%,-28.5%
COc1ccc(-c2c(C)nc(N)nc2-c2ccc(OCc3ccc(C)cc3)cc2O)cc1OC,1.2,63.1,5.8µM*,-9.0%,u,u
N#CCCN(C(=O)c1ccco1)c1ccccc1,-1.8,37.2,-13.1%,9.0%,1.41µM*,-5.3%
CC(=O)c1ccc(N2CCN(C(=O)c3cc4c(-c5ccccc5F)nn(C)c4s3)CC2)cc1,-10.0,3.2,18.4µM*,u,u,18.4µM*
Cc1ccc(/C=c2\sc3n(c2=O)CN(c2ccc(Br)cc2)CN=3)o1,3.4,-12.7,u,-3.3%,-19.8%,-9.8%
Cc1cc(C)cc(NC(=O)c2ccc3c(c2)nnn3C2CCCC2)c1,-5.4,x,1.46µM*,x,x,1.3µM*
CC(C)NC(=O)c1onc(CSc2cccc3ccccc23)c1C(=O)O,3.4,50.9,0.5%,u,17.8µM*,-12.0%
CCCCC1=CC2=CC(=O)C(C)(OC(=O)CC)C(=O)C2=CN1Cc1ccc(OC)cc1 (configuration not stated),-10.0,40.3,13µM*,-11.9%,19.0%,25.9µM*
Cc1ccc2c(CSc3ncn[nH]3)cc(=O)oc2c1,3.7,x,x,x,x,x
Cc1ccc(OCc2nc3ccccc3n2CC(C)C)cc1,-0.7,x,23.1µM*,x,x,u
COc1ccc(C2/C=C\CN(S(=O)(=O)c3cccc4cccnc34)CC(=O)N2Cc2ccc(F)cc2)cc1 (configuration not stated),-10.0,0.2,u,6.3%,-32.8%,u
SMILES,LDHA block,IL1B secr inh,TDP1 cell noCPT,VP16 counter,RORgamma inh,DT40 TDP1 CPT
Cc1noc(/C=C/c2ccccn2)c1[N+](=O)[O-],-1.4,-50.9*,20.6µM*,x,x,u
O=C(Nc1ccc(OC(F)(F)F)cc1)N1CCc2nc(NCc3cccc(Oc4ccccc4)c3)ncc2C1,-2.0,-21.9,20.6µM*,x,x,18.4µM*
CC1CCCCN1c1cc(C#N)c(C#N)cc1[N+](=O)[O-] (configuration not stated),-12.5,-5.6,-23.5%,-11.5%,-0.4%,18.4µM*
CCOc1cccc(C2CC(=O)Nc3c2c(=O)nc(SCc2ccccc2Cl)n3C)c1 (configuration not stated),1.8,x,x,x,x,x
COc1ccc(-c2cc(=O)oc3cc(OC(C)C(=O)NCCCn4ccnc4)ccc23)cc1 (configuration not stated),-3.2,51.5,20.6µM*,-9.5%,7.4%,18.4µM*
Cc1ccc(S(=O)(=O)c2nc(S(=O)(=O)c3ccc(C)cc3)c(N3CCN(CCO)CC3)s2)cc1,-6.6,-68.1*,u,-0.6%,-1.2%,23.1µM*
COC(=O)c1ccc(OCc2ccc(C(=O)O)o2)cc1,-1.7,x,x,x,x,x
CCc1ccc(OC(=O)c2ccc(OC)cc2)c(Br)c1,-4.1,x,x,x,x,x
COc1ccc(C2/C=C\CN(S(=O)(=O)c3ccc(C)cc3)CC(=O)N2Cc2cccc(F)c2)cc1 (configuration not stated),-3.1,27.2,u,4.5%,16.6%,14.6µM*
O=Cc1cc2ccccc2nc1Sc1ccc(Cl)cc1,-2.7,x,x,x,x,x
Cc1ccc(CCNC(=O)CCCn2nc(C)c3c(C)n(-c4ccc(C)cc4)nc3c2=O)cc1,-0.9,-3.7,u,-12.3%,3.8%,14.6µM*
COc1ccc(-c2nn(-c3ccccc3)cc2/C=N/NC(=O)c2cccc(S(=O)(=O)Nc3ccccc3OC)c2)cc1,-0.5,i,-20.4%,1.26µM*,1.26µM*,-23.4%
CCCc1cc(=O)oc2cc(C)cc(OC(C)C(=O)NCCCO)c12 (configuration not stated),-0.2,x,x,x,x,x
COc1ccc(Nc2cc(C)c3cc(NC(=O)Cc4ccc(Cl)cc4)ccc3n2)cc1,-12.3,x,u,x,x,u
COc1ccc(-c2nnc(Nc3nc4c(OC)cccc4s3)o2)cc1,-19.5,103.9,18.4µM*,12.6µM*,11.2µM*,5.17µM*
COc1ccc2c(c1)sc1nc(-c3ccccc3)cn12,0.6,u,0.92µM*,2µM*,1.58µM*,0.517µM*
CN(C(=S)NC(=O)Cc1ccccc1)c1ccccc1,-1.0,-60.5*,u,u,10µM*,u
CCNC(=O)C1CCCN(c2nn3cc(-c4ccc(C)cc4)nc3s2)C1 (configuration not stated),-9.4,x,23.1µM*,x,x,18.4µM*
Cc1cccn2c(=O)c(/C=C(\C#N)C(=O)NC3CCS(=O)(=O)C3)c(N3CCC(C(N)=O)CC3)nc12 (configuration not stated),-2.6,0.0,-4.6%,-9.7%,31.8%,2.7%
O=C(Nc1ccccc1Cl)c1cc(-c2cccs2)on1,-0.4,x,x,x,x,x
O=C(CCl)NCCNC(=O)c1cc(OCC(F)(F)F)ccc1OCC(F)(F)F,-8.8,-60.2*,u,-7.2%,13.8%,u
COc1ccc([N+](=O)[O-])c(C=CC(=O)c2ccccn2)c1,8.2,-104.9*,2.31µM*,x,x,5.17µM*
O=C(C1CC1)N1CCC(c2nc(-c3ccc(S(=O)(=O)NCC4CCCO4)cc3)no2)CC1 (configuration not stated),2.0,0.0,14.1µM*,x,25.9%[0.365 µM],12.6µM*
Cc1ccc(S(=O)(=O)N2CCOC23CCN(S(=O)(=O)c2c(C)cc(C)cc2C)CC3)cc1,-2.5,-18.7,u,x,x,18.4µM*
CCC(=O)N1CCN(c2nc3ccc(Br)cc3s2)CC1,-7.5,-19.0,18.4µM*,3.7%,11.9%,u
C(=N\n1cnnc1)/c1ccc2ncccc2c1,-5.5,-5.8,-4.2%,5.1%,-0.5%,-0.8%

# Bioassay records as filed in PubChem.
